Here are results for eight molecules from PubChem BioAssay (Tox21).

Values joined by “and” are separate entries in the source; they are usually repeats but may differ in a detail not shown here. Equal entries are not always repeated. Inconclusive results are not listed. The source holds several records for some structures; these can differ, active in one and inactive in another. Active and inactive are the calls of the source. Unless noted, the call rests on the fitted dose curve.

Assay [1] is described as follows: Nuclear factor erythroid 2-related factor 2/antioxidant responsive element (Nrf2/ARE) small molecule agonists: qHTS cell viability counter screen in human keratinocytes (AID 1919968; active means well fitted curve in the direction sought with a large enough effect in the repeat runs; an effect the other way counts as inactive or inconclusive; further: nearly all actives have a fitted effect of over 55% in size; further: potency means the concentration at half of the fitted maximal effect). The essentials:
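Seed 1,500 KeratinoSens cells per well, then incubate 5 h at 37 C/5% CO2. Add compounds in DMSO and incubate 23 h. Add CellTiter-Fluor, wait 1 h and read fluorescence.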

A short description of assay [2]: Nuclear factor erythroid 2-related factor 2/antioxidant responsive element (Nrf2/ARE) small molecule agonists: luciferase reporter gene qHTS assay in human keratinocytes (AID 1919969; further: nearly all actives have a fitted effect of over 35% in size). (In general: Reporter assays use an easily measured gene product as a stand-in for the process of interest.)
Assay [3] can be described thus: G protein-coupled receptor (GPCR) small molecule agonists, calcium flux assay: HEK293 wild type cell line counter screen (AID 1920065). The essentials:
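Counter-screen of the Tox21 10K library for non-specific calcium release: dye-loaded cells received compounds in DMSO and were monitored by kinetic fluorescence (480/540 nm, 3 min). Fifteen concentrations, run in triplicate.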
(Calcium flux is commonly read through the fluorescence of an indicator in the cells.)

A short description of assay [4]: p53 small molecule agonists, cell-based qHTS assay with human liver microsomes (AID 1963577). A digest of the protocol:
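Fluorescence of the beta-lactamase reporter in p53RE-bla cells, detected with LiveBLAzer substrate (2 h, room temperature, dark), served as the read-out after 16 h compound exposure at 37 C with human liver microsomes and NADPH, each 0.5 mg/mL final.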
In general terms: In qHTS, concentration-response curves come from the screen itself.

Assay [5] is described as follows: p53 small molecule agonists, cell-based qHTS assay with rat liver microsomes (AID 1963578). A digest of the protocol:
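Cells carrying a p53 response element–beta-lactamase reporter were plated and rested 5 h, then dosed with compound in DMSO plus rat liver microsomes and NADPH, each at 0.5 mg/mL final. After 16 h at 37 C, LiveBLAzer substrate was added for 2 h.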

Assay [6] in a line: p53 small molecule agonists, cell-based qHTS assay with human liver microsomes: qHTS cell viability counter screen (AID 1963579). Further: nearly all actives have a fitted effect of over 45% in size. The essentials:
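Cytotoxicity counter screen: p53RE-bla, 4,000 cells/well; 5 h settle, 37 C/5% CO2; cpd + HLM 0.5 mg/mL + NADPH 0.5 mg/mL (final); 16 h, 37 C; CellTiter-Glo, 30 min RT, luminescence.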

The nature of assay [7]: p53 small molecule agonists, cell-based qHTS assay: qHTS cell viability counter screen (AID 1963581). Further: nearly all actives have a fitted effect of over 45% in size. The essentials:
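Cells: HCT-116 with p53 response element-driven beta-lactamase. Treatment: 16 h, 37 C, compounds in DMSO. Read: CellTiter-Glo luminescence after 30 min RT.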

Assay [8] is described as follows: p53 small molecule agonists, cell-based qHTS assay (AID 1963582; active means well fitted activation curve with a large enough effect in the signal ratio in the repeat runs, not every such curve was filed as active; the % refers to the signal ratio). The essentials:
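Quantitative HTS in p53RE-bla cells: after a 5 h settling period, compounds delivered in DMSO were left on cells for 16 h at 37 C, and reporter induction was measured as fluorescence following 2 h substrate loading.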

Assay [9] deals with 5-hydroxytryptamine receptor 2A (Homo sapiens) (UniProt P28223). Put plainly: 5-hydroxytryptamine receptor 2A (HTR2A) small molecule antagonists, cell-based qHTS assay (AID 1963586). Further: nearly all actives have a fitted effect of over 45% in size. The essentials:
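Antagonist-mode intracellular calcium assay: DOI (4 nM) added after 5 min compound pre-incubation at room temperature to dye-loaded HTR2A-CHO cells. Fluorescence followed for 3 min, sampled every second.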

Assay [10] shares this target. Nature of the assay: 5-hydroxytryptamine receptor 2A (HTR2A) small molecule agonists, cell-based qHTS assay (AID 1963587). Further: nearly all actives have a fitted effect of over 30% in size. The essentials: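 Kinetic calcium-flux fluorescence (2 min, 1 sec intervals) after compound addition in agonist mode. HTR2A-CHO cells were cultured 18 h, then dye-loaded 1 h at 37 C.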
The target of assay [11] is Muscarinic acetylcholine receptor M1 (Homo sapiens) (UniProt P11229). Nature of the assay: Cholinergic receptor muscarinic 1 (CHRM1) small molecule antagonists, cell-based qHTS assay (AID 1963588). Further: nearly all actives have a fitted effect of over 40% in size. The essentials: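 CHRM1-CHO calcium-flux assay, antagonist mode. Cells were seeded 18 h, dye-loaded 1 h at 37 C and given compound for 5 min at RT, then acetylcholine was added at 50nM. FDSS fluorescence was read 3 min; 15 concentrations, three runs.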

Assay [12] shares this target. Nature of the assay: Cholinergic receptor muscarinic 1 (CHRM1) small molecule agonists, cell-based qHTS assay (AID 1963589). Further: nearly all actives have a fitted effect of over 35% in size. A digest of the protocol: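 Agonist-mode qHTS in CHO cells stably carrying human muscarinic M1. Intracellular calcium is tracked by fluorescence every second after compound transfer; each compound runs at 15 concentrations in three independent runs.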

Assay [13] in a line: cAMP Responsive Elements (CRE) small molecule agonists, cell-based qHTS assay (AID 1963590). A digest of the protocol: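 Agonist mode qHTS in CRE-bla HEK 293T cells: compounds dosed from DMSO for 3 h at 37 C/5% CO2, followed by LiveBLAzer B/G FRET substrate for 2 h at room temperature.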
A short description of assay [14]: cAMP Responsive Elements (CRE) small molecule antagonists, cell-based qHTS assay (AID 1963591; active means well fitted inhibition curve with a large enough effect in the signal ratio in the repeat runs, not every such curve was filed as active; the % refers to the signal ratio). The essentials:
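Antagonist mode: test compounds are co-incubated with the adenylyl cyclase activator NKH477 (0.25 uM final) on CRE-bla HEK293T cells for 3 h at 37 °C, followed by LiveBLAzer substrate loading.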

Assay [15] addresses Beta-2 adrenergic receptor (Homo sapiens) (UniProt P07550). Nature of the assay: Adrenergic beta2 receptor (ADRB2) small molecule antagonists, cell-based qHTS assay (AID 1963592). Further: series mostly up to about 92 µM; nearly all actives have a fitted effect of over 50% in size. A digest of the protocol: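 Cells (CHO, stable ADRB2 overexpression) incubated 18-20hr at 37C; compounds added from DMSO; agonist mix (1nM isoproterenol, 100uM IBMX, 25uM Ro-20-1724) added; 0.5hr RT; d2-cAMP and anti-cAMP-cryptate added; 1hr RT; 665/615 nm read.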

Assay [16] concerns the target D(2) dopamine receptor (Homo sapiens) (UniProt P14416). Put plainly: Dopamine D2 receptor (DRD2) small molecule antagonists, cell-based qHTS assay (AID 1963595; active means well fitted inhibition curve with a large enough effect in the signal ratio in the repeat runs, with a control signal flat; the % refers to the signal ratio). The essentials:
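Stable D2 receptor HEK293 line, 24 h after seeding. Compound preincubated 10 min, then quinpirole (12 nM) with forskolin analogue NKH477 (200 nM), 30 min, room temperature. Detection by time-resolved FRET of cAMP.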

Assay [17] can be described thus: p53 small molecule agonists, cell-based qHTS assay with rat liver microsomes: qHTS cell viability counter screen (AID 1963580). Further: nearly all actives have a fitted effect of over 45% in size. Further: potency means the concentration at half of the fitted maximal effect. A digest of the protocol: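 HCT-116 p53RE-bla, 4,000 cells/well, 5 h pre-incubation; cpd + rat liver microsomes 0.5 mg/mL + NADPH 0.5 mg/mL (final); 16 h, 37 C; CellTiter-Glo, 30 min RT; luminescence.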
For assay [18], the target named is D(2) dopamine receptor (Homo sapiens) (UniProt P14416). Put plainly: Dopamine D2 receptor (DRD2) small molecule agonists, cell-based qHTS assay (AID 1963594). Further: nearly all actives have a fitted effect of over 35% in size. A digest of the protocol: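 cAMP accumulation in DRD2-HEK293 cells measured by HTRF after 1 h detection; compounds added 10 min before NKH477 (200nM […]) forskolin-analogue stimulation, 30 min at room temperature, with Ro20-1724 present at 0.1 mM final.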

For assay [19], the target named is KiSS-1 receptor (Homo sapiens) (UniProt Q969F8). Put plainly: Human kisspeptin (KISS1R) small molecule agonists, calcium flux assay in KISS1R-HEK293 cells (AID 1920064; active means well fitted curve in the direction sought with a large enough effect in the repeat runs; an effect the other way counts as inactive or inconclusive). The essentials: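 Cells plated and incubated 18 h; dye added, 1 h at 37 C; compounds in DMSO pinned in; signal read at 480/540 nm every second for 3 min. Each compound tested at 15 concentrations in triplicate.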

Assay [20] deals with Beta-2 adrenergic receptor (Homo sapiens) (UniProt P07550). Nature of the assay: Adrenergic beta2 receptor (ADRB2) small molecule agonists, cell-based qHTS assay (AID 1963593).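 Further: CHO cells stably overexpressing human ADRB2.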 The essentials:
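CHO cells stably over-expressing ADRB2 were plated overnight at 37C, then dosed with compounds plus a stimulation mix containing 100uM IBMX and 25uM Ro-20-1724 for 0.5hr at room temperature. cAMP was measured by HTRF competition, 1hr.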

Sequence of KiSS-1 receptor (Homo sapiens) (Q969F8 whole entry, looked up): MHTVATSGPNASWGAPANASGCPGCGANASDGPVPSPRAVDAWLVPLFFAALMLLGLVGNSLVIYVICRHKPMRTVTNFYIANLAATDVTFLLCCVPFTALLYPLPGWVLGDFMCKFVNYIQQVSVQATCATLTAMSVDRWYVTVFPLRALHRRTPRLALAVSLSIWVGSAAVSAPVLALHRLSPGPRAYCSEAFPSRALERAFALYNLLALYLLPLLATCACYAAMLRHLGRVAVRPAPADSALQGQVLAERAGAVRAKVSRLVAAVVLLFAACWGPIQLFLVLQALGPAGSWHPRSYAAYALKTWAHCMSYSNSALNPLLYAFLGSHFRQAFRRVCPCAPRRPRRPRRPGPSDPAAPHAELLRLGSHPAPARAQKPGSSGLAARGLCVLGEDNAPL
Sequence of Muscarinic acetylcholine receptor M1 (Homo sapiens) (P11229 whole entry, looked up): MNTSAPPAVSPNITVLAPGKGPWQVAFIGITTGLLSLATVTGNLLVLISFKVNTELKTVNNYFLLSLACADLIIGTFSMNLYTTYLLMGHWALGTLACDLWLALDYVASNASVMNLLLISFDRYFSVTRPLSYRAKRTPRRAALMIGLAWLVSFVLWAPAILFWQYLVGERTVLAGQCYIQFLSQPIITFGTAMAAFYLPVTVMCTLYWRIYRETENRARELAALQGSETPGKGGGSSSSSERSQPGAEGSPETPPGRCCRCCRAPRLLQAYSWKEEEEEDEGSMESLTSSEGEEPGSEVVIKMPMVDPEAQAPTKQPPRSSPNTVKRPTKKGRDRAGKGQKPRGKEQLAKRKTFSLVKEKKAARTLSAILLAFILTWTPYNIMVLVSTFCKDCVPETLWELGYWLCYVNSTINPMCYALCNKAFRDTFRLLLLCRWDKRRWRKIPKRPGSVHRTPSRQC
Sequence of D(2) dopamine receptor (Homo sapiens) (P14416 whole entry, looked up): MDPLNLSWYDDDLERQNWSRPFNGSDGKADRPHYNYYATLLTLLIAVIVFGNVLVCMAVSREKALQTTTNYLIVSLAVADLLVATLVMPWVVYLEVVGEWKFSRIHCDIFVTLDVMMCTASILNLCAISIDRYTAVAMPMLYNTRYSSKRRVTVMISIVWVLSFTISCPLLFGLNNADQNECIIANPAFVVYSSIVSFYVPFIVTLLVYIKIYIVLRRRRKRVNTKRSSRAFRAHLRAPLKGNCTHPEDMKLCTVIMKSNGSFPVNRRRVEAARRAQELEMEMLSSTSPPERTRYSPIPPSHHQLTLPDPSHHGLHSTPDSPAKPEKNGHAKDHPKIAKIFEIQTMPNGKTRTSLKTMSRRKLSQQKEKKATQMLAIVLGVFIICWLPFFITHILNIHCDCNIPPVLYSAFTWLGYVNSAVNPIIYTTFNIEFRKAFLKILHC
Sequence of Beta-2 adrenergic receptor (Homo sapiens) (P07550 whole entry, looked up): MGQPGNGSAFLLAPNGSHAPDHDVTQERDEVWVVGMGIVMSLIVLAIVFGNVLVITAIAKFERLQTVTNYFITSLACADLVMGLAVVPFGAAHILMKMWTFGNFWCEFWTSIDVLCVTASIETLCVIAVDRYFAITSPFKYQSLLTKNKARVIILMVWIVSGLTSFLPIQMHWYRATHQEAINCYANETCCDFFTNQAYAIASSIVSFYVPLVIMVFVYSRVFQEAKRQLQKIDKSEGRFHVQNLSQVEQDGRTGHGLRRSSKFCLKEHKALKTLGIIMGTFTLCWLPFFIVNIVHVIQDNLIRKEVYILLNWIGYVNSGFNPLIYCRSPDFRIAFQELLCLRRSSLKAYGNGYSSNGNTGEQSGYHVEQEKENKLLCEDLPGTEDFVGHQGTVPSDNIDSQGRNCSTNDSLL
Sequence of 5-hydroxytryptamine receptor 2A (Homo sapiens) (P28223 whole entry, looked up): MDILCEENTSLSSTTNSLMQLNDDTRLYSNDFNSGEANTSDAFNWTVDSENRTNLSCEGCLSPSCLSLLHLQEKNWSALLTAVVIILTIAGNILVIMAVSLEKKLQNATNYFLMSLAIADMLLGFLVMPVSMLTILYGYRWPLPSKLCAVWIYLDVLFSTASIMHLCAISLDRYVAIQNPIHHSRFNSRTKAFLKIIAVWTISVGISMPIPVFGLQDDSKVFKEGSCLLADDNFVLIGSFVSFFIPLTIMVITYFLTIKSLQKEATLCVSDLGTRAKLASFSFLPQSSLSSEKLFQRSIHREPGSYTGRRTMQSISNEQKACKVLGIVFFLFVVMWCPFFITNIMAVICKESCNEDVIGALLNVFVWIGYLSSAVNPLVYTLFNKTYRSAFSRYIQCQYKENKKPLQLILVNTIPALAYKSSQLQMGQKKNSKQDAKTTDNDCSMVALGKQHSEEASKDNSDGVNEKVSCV

On to `Cc1ccc(Cl)c(O)c1`, for which the Potency result in assay [1], in assay [2], in assay [3], in assay [4], in assay [5] and in assay [6] was “inactive” in each case. For the same molecule, the Potency result in assay [7], in assay [8], in assay [9], in [10], in assay [11] and in assay [12] was “inactive” throughout. In addition, the Potency result in assay [13], in assay [14], in [15] and in assay [16] was “inactive” throughout.

Turning to `O=[N+]([O-])c1ccc(Cl)c(Cl)c1`, the Potency entry in assay [1], in assay [2], in assay [3], in assay [6], in [17] and in [7] was “inactive” each time. Besides, the Potency entry in [9], in assay [10], in [11], in assay [12], in assay [13] and in assay [14] was “inactive” in each case. In addition, the Potency result in assay [15], in assay [18] and in assay [16] was “inactive” each time.

Take `CCCCCCCCCc1ccc(O)cc1`: the Potency in assay [1] is 27.6 µM (active); in [17], “inactive and 40.8 µM (active)”. In addition, the Potency result in [2], in assay [3], in [4], in assay [5], in [7] and in assay [8] was “inactive” throughout. In addition, the Potency entry in assay [13], in assay [14], in assay [18] and in assay [16] was “inactive” each time.

`CCCCN(CCCCO)N=O`: the Potency result in assay [1], in assay [2], in assay [4], in [5], in assay [6] and in assay [17] was “inactive” each time. Also, the Potency result in [7], in assay [8], in assay [10], in assay [12], in assay [13] and in assay [14] was “inactive” throughout. Besides, the Potency entry in [15], in [18] and in [16] was “inactive” throughout.

Regarding `CCCCOC(=O)c1ccccc1C(=O)OCCCC`, the Potency result in assay [1], in assay [2], in assay [19], in assay [3], in assay [4] and in assay [5] was “inactive” throughout. Moreover, the Potency result in assay [6], in assay [17], in [7], in [8], in assay [9] and in assay [10] was “inactive” each time. In addition, the Potency entry in assay [11], in assay [12], in assay [13], in [14], in assay [15] and in assay [20] was “inactive” throughout. In addition, the Potency entry in [18] and in assay [16] was “inactive” in each case.

Regarding `CN(N=O)C(N)=O`, the Potency entry in assay [1], in [2], in [19], in assay [3], in assay [4] and in [5] was “inactive” throughout. Further, the Potency entry in assay [6], in assay [17], in assay [7], in assay [8], in assay [9] and in assay [10] was “inactive” in each case. The Potency result in [11], in assay [12], in assay [13], in assay [14], in assay [15] and in assay [20] was “inactive” throughout. In addition, in [18], the Potency result was “inactive”.

As for `CCCSC(=O)Cl`, the Potency entry in [1], in assay [2], in assay [4], in [5], in assay [6] and in [17] was “inactive” in each case. Besides, the Potency result in [7], in assay [9], in [10], in [11], in assay [12] and in assay [13] was “inactive” throughout. For the same molecule, the Potency result in assay [14], in assay [15], in assay [20], in assay [18] and in assay [16] was “inactive” in each case.

Turning to `CNC(=O)O/N=C/C(C)(C)SC`, the Potency entry in assay [1], in assay [2], in assay [3], in assay [6], in assay [17] and in assay [7] was “inactive” each time. Moreover, the Potency entry in assay [8], in assay [9], in assay [10], in assay [11], in assay [12] and in [13] was “inactive” each time. The Potency result in [14], in [15], in assay [20], in [18] and in [16] was “inactive” each time.
